# Source: the supplement of paper PMC8728848
# Many of the other results were omitted from the sample, so the strongest signals are more common in it than they were.
# Tests used:
# Test in all cases: glycan array binding signal (z-score within array); higher = stronger binding
# Conditions in all cases: glycan notation: IUPAC condensed, linker removed
# [1] = molecular target: Gal(b1-4)GlcNAc(b1-3)Gal(b1-4)GlcNAc(b1-3)Gal(b1-4)GlcNAc(b1-3)Gal(b1-4)GlcNAc(b1-3)Gal(b1-4)GlcNAc(b1-3)Gal(b1-4)GlcNAc(b1-2)Man(a1-3)[Gal(b1-4)GlcNAc(b1-3)Gal(b1-4)GlcNAc(b1-3)Gal(b1-4)GlcNAc(b1-3)Gal(b1-4)GlcNAc(b1-3)Gal(b1-4)GlcNAc(b1-3)Gal(b1-4)GlcNAc(b1-2)Man(a1-6)]Man(b1-4)GlcNAc(b1-4)GlcNAc
# Summary of the method: (§1)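 Glycan array binding is given as a within-array Z-score, which can be read as non-binding when negative. The arrays, 3228 of them, came from the Consortium for Functional Glycomics database and were retained only where the protein sequence was available. Z-scores were averaged across arrays of the same protein sequence at different concentrations or buffers and across linkers.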
# Gal(b1-6)Gal = molecular target: Gal(b1-6)Gal
# Summary of the method: as §1
# Gal3S(b1-3)GlcNAc = molecular target: Gal3S(b1-3)GlcNAc
# Summary of the method: as §1
# [2] = molecular target: Gal3S(b1-4)[Fuc(a1-3)]GlcNAc6S
# Summary of the method: as §1
# Gal6S(b1-3)GlcNAc = molecular target: Gal6S(b1-3)GlcNAc
# Summary of the method: as §1
# Gal6S(b1-4)Glc6S = molecular target: Gal6S(b1-4)Glc6S
# Summary of the method: as §1
# [3] = molecular target: GlcNAc(a1-3)Gal(b1-4)GlcNAc
# Summary of the method: as §1
# [4] = molecular target: GlcNAc(b1-2)Gal(b1-3)GalNAc
# Summary of the method: as §1
# [5] = molecular target: GlcNAc(b1-2)Man(a1-3)[GlcNAc(b1-4)][GlcNAc(b1-2)Man(a1-6)]Man(b1-4)GlcNAc(b1-4)GlcNAc
# Summary of the method: as §1
# GlcNAc(b1-3)Gal = molecular target: GlcNAc(b1-3)Gal
# Summary of the method: as §1
# [6] = molecular target: GlcNAc(b1-4)GlcNAc(b1-4)GlcNAc(b1-4)GlcNAc(b1-4)GlcNAc
# Summary of the method: as §1
# [7] = molecular target: Man(a1-2)Man(a1-6)[Man(a1-3)]Man(a1-6)[Man(a1-2)Man(a1-2)Man(a1-3)]Man(b1-4)GlcNAc(b1-4)GlcNAc
# Summary of the method: as §1
# [8] = molecular target: Man(a1-3)[Man(a1-6)]Man(a1-6)[Man(a1-3)]Man(b1-4)GlcNAc(b1-4)GlcNAc
# Summary of the method: as §1
# [9] = molecular target: Neu5Ac(a2-3)Gal(b1-3)GalNAc6S
# Summary of the method: as §1
# [10] = molecular target: Neu5Ac(a2-3)Gal(b1-3)GlcNAc(b1-3)Gal(b1-3)GlcNAc
# Summary of the method: as §1
# [11] = molecular target: Neu5Ac(a2-3)Gal(b1-3)[Neu5Ac(a2-6)]GalNAc
# Summary of the method: as §1
# [12] = molecular target: Neu5Ac(a2-3)Gal(b1-4)GlcNAc(b1-6)[Neu5Ac(a2-3)Gal(b1-3)]GalNAc
# Summary of the method: as §1
# [13] = molecular target: Neu5Ac(a2-3)Gal(b1-4)[Fuc(a1-3)]GlcNAc(b1-3)Gal
# Summary of the method: as §1
# [14] = molecular target: Neu5Ac(a2-6)Gal(b1-4)GlcNAc(b1-2)[Neu5Ac(a2-6)Gal(b1-4)GlcNAc(b1-6)]Man(a1-6)[Neu5Ac(a2-6)Gal(b1-4)GlcNAc(b1-2)Man(a1-3)][GlcNAc(b1-4)]Man(b1-4)GlcNAc(b1-4)GlcNAc
# Summary of the method: as §1
# [15] = molecular target: Neu5Ac(a2-6)Gal(b1-4)GlcNAc(b1-3)Gal(b1-4)GlcNAc(b1-3)[Neu5Ac(a2-6)Gal(b1-4)GlcNAc(b1-3)Gal(b1-4)GlcNAc(b1-6)]GalNAc
# Summary of the method: as §1
# [16] = molecular target: Neu5Ac(a2-6)GlcNAc(b1-4)GlcNAc
# Summary of the method: as §1
# [17] = molecular target: Neu5Ac(a2-8)Neu5Ac(a2-3)[GalNAc(b1-4)]Gal(b1-4)Glc
# Summary of the method: as §1
binder,measurement,setting,value
rCnSL-A (Clitocybe nebularis) (protein) VNPNLPGPNDVFVGFRGTNNIVGAIYEKDGIKDTPLNNGADAEMGPGSYITDGLFTARIFASGSAGNNPGTTATVCKIYASGVQWRGAPKGYIPVAYFGNGPTAEQRRQTYLRTLGLPGTAIRFGNLNTNPGQGPTAPRQMVVPPGPLRSLLKASCFPAADTRLPQTLHYFEKRVDWNIITAADSQTWGH,glycan array binding signal (z-score),[1],7.72
same,glycan array binding signal (z-score),Gal(b1-6)Gal,-0.201
same,glycan array binding signal (z-score),Gal3S(b1-3)GlcNAc,-0.252
same,glycan array binding signal (z-score),[2],-0.25
same,glycan array binding signal (z-score),Gal6S(b1-3)GlcNAc,-0.309
same,glycan array binding signal (z-score),Gal6S(b1-4)Glc6S,-0.241
same,glycan array binding signal (z-score),[3],-0.253
same,glycan array binding signal (z-score),[4],-0.27
same,glycan array binding signal (z-score),[5],-0.223
same,glycan array binding signal (z-score),GlcNAc(b1-3)Gal,-0.22
same,glycan array binding signal (z-score),[6],-0.217
same,glycan array binding signal (z-score),[7],-0.138
same,glycan array binding signal (z-score),[8],-0.237
same,glycan array binding signal (z-score),[9],-0.234
same,glycan array binding signal (z-score),[10],-0.25
same,glycan array binding signal (z-score),[11],-0.305
same,glycan array binding signal (z-score),[12],-0.165
same,glycan array binding signal (z-score),[13],-0.229
same,glycan array binding signal (z-score),[14],-0.269
same,glycan array binding signal (z-score),[15],0.406
same,glycan array binding signal (z-score),[16],-0.287
same,glycan array binding signal (z-score),[17],-0.246
